Results filed as inconclusive are left out. The source made the active and inactive calls. Calls follow the shape of the dose curve; as a rule, active = well fitted cell-killing curve with a large enough effect; inconclusive = small, poorly fitted or top-dose-only effect; inactive = flat fitted curve, though single readings scatter. Where a SMILES comes first, the peptide text is derived from it. Bridges are numbered along the chain shown (N, C = ends). [ ]: non-standard residue; d: D form. hArg = N=C(N)NCCCC[C@H](N)C(=O)O; Mpa = O=C(O)CCS

The assay in a line: qHTS of pediatric cancer cell lines to identify multiple opportunities for drug repurposing: Primary screen for BT-37 cells (AID 1347094). The note with it: BT-37 viability, CellTiter-Glo luminescence, 48 h; series mostly up to 57.3 µM; activity change, negative = cytotoxic: at the top concentration. From the text:
Drug repurposing or repositioning has been offered as a strategy for drug development in oncology programs. This approach has special potential for childhood cancers and other rare or orphan diseases, where the expected return on new drug development has been a disincentive to pharmaceuticals. […] In this project we exploit the poly-pharmacology of drugs to discover new indications via phenotypic screening of a panel of 19 well-characterized cell lines derived from solid tumors seen in children and adolescents. The goal is to identify approved drugs with previously unrecognized anticancer properties that has the potential to reveal new mechanisms and biological processes involved in carcinogenesis or drug resistance. We employed a titration-based paradigm (quantitative high-throughput screening or qHTS), where all compounds were tested at multiple concentrations for their effect on cell viability. Concentration-response curves (CRCs) were derived directly from the primary screen, and both potency and efficacy values were used to identify compounds with robust bioactivity profiles. We screened the NIH Chemical Genomics Center (NCGC) Pharmaceutical Collection (NPC) and Mechanism Interrogation Plate (MIPE) small molecule collections of approved and investigational compounds against these cell lines; and measured metabolically active cells after 48 hours of compound treatment as a proxy for cell viability. […] Assay Submitter: Nathalia J. Martinez, National Center for Advancing Translational Sciences, National Institutes of Health, Rockville, MD, USA; email: natalia.martinez@nih.gov Shen, M et al. Quantitative high-throughput phenotypic screening of pediatric cancer cell lines identifies multiple opportunities for drug repurposing. Oncotarget 2017 Dec 19;9(4):4758-4772. PMID 29435139.
The cells were obtained from University of North Carolina (UNC), Pediatric Preclinical Testing Program (PPT), and Coriell Institute (CI). qHTS cell viability assay: Cells were assayed in growth media at a density of 500-1,000 cells/well. Five microliters of cells were dispensed into 1,536-well, white, solid-bottom, TC-treated plates (Greiner Bio One) using a multidrop dispenser and incubated at 37 degrees C, 5% CO2, under a humidified atmosphere for 5 hours. Twenty-three nanoliters of compounds and controls (neutral control DMSO or positive control bortezomib at final concentration of 2.3 µM) were subsequently transferred by Kalypsys pintool. For primary screens, the MIPE collection was tested at 11-point dilutions (final concentrations range from 0.78 nM to 46 µM) and the NPC collection at 8-point dilutions (final concentrations range from 0.59 nM to 46 µM). Compounds tested in follow-up screens were assayed at 11-point dilutions. Cells were incubated for 48 hours, followed by addition of 3 µL of CellTiter-Glo (Promega). After a 15 min incubation at room temperature, samples were analyzed for luminescence intensity using a ViewLux High-throughput CCD imager equipped with clear filters.
A general note: In qHTS, concentration-response curves come from the screen itself.
Turning to `CCCCCCCCCCCCCCCCCCO`, the “activity change, negative = cytotoxic” value is 9.58% (inactive). The value for `Nc1ccncc1N` was -3.12% (inactive); that for `CC(=O)Nc1cccc(O)c1` was 1.7% (inactive). The value for `CCCCCCCCCCC(CO)CCCCCCCC` (stereo not given) was 10.4% (inactive). The same measure for `Cc1onc(-c2ccccc2)c1-c1ccc(S(N)(=O)=O)cc1`: 8.99% (inactive). Consider `NC(=O)c1ccc([N+](=O)[O-])cc1Cl`, for which the “activity change, negative = cytotoxic” value was 9.88% (inactive).

For the compound `O=C(O)c1ccccc1C(=O)Nc1ccc(S(=O)(=O)Nc2nccs2)cc1`, the “activity change, negative = cytotoxic” value was -12.2% (inactive). `C[N+](C)(C)CC[N+]1(C)Cc2c(Cl)c(Cl)c(Cl)c(Cl)c2C1`: the “activity change, negative = cytotoxic” value was 11.1% (inactive). The value for `Cc1[nH]c(C)c(Cl)c(=O)c1Cl` was 12.8% [at 20.1 µM] (inactive). The value for `O=C(O)c1ccc[n+]([O-])c1` was 12% (inactive); that for `CN1CC(=O)NC1=N` was 14.2% (inactive); that for `CC1CC(OC(=O)c2ccccc2O)CC(C)(C)C1` (stereo not given) was 7.58% (inactive). The value for `Cc1ccc(S(=O)(=O)NC(=O)NC2CCCCC2)cc1` was 8.39% (inactive). In the case of `CN(C/C=C/C#CC(C)(C)C)Cc1cccc2ccccc12`, the “activity change, negative = cytotoxic” value is -13.5% (inactive). In the case of `CCc1cccc(CC)c1NC(=O)CN(CC(=O)O)CC(=O)O`, the “activity change, negative = cytotoxic” value was -4.32% (inactive).

Consider `CCCNC(C)(C)COC(=O)c1ccccc1`, for which the “activity change, negative = cytotoxic” value was -1.12% (inactive).

Turning to `Cc1cccc(C)c1NC(=O)CC12CCCN1CCC2`, the “activity change, negative = cytotoxic” value was -0.541% (inactive). The same measure for `Cc1c(I)c(=O)n(-c2ccccc2)n1C`: 11% (inactive); for `CCN(CC)CC1CCCCN1CC(=O)N1c2ccccc2C(=O)Nc2cccnc21` (stereo not given): 0.703% (inactive); for `CCOc1cc(NC(C)=O)ccc1C(=O)OC`: -0.32% (inactive). The value for `COc1ccccc1OCC(O)CO` (stereo not given) was 6.57% (inactive). Consider `CC(=O)Oc1cccc(C)c1`, for which the “activity change, negative = cytotoxic” value is 3.47% (inactive). The value for `CC(C)(C)NCC(O)COc1cccc2c1CCC(=O)N2` (stereo not given) was 7.18% (inactive); that for `CCS(=O)(=O)CCn1c([N+](=O)[O-])cnc1C` was 3.99% (inactive); that for `CCOC(=O)[C@H](CCc1ccccc1)N[C@@H](C)C(=O)N1Cc2cc(OC)c(OC)cc2C[C@H]1C(=O)O` was 7.57% (inactive). Turning to `CN(C(=O)c1c(O)c2ccccc2n(C)c1=O)c1ccccc1`, the “activity change, negative = cytotoxic” value is 9.38% (inactive). The value for `COC(=O)c1ccc(O)cc1` was 9.6% (inactive); that for `COc1ccc(O)cc1` was -16.2% (inactive); that for `O=C1c2cccc(O)c2C(=O)c2c(O)cccc21` was -8.63% (inactive).

As for `O=C(O)Cc1ccc(CCNS(=O)(=O)c2ccc(Cl)cc2)cc1`, the “activity change, negative = cytotoxic” value is 4.49% (inactive). The value for `NC(=O)[C@@H]1CSSCCC(=O)N[C@@H](CCCCN=C(N)N)C(=O)NCC(=O)N[C@@H](CC(=O)O)C(=O)N[C@@H](Cc2c[nH]c3ccccc23)C(=O)N2CCC[C@H]2C(=O)N1` ([Mpa][hArg]GDWPC-NH2; disulfide 1-7) was 5.35% (inactive); that for `Cc1ccsc1C(=CCCN1CCC[C@@H](C(=O)O)C1)c1sccc1C` was -2.29% (inactive).

With `CCN(CC)CCc1nc(-c2ccccc2)no1`, the “activity change, negative = cytotoxic” value is 25.2% (inactive). `CCOC(=O)c1cccnc1`: the “activity change, negative = cytotoxic” value is 25.7% (inactive).

Take `O[C@@H]1CO[C@H]2[C@@H]1OC[C@@H]2O`: the “activity change, negative = cytotoxic” value was 11.1% (inactive). The same measure for `CN1CCN(C(=O)C2CCCCC2)CC1`: 15% (inactive). For `Cc1c(N(C)C)c(=O)n(-c2ccccc2)n1C`, the “activity change, negative = cytotoxic” value is 12% (inactive). The value for `CN1CCCN=C1COC(=O)C(O)(c1ccccc1)C1CCCCC1` (stereo not given) was 5.53% (inactive); that for `N[C@@H](Cc1ccc(O)cc1)C(=O)O` was 20.6% [at 11.5 µM] (inactive).

With `O=C(O)CCCCC1CCSS1` (stereo not given), the “activity change, negative = cytotoxic” value was 16.3% (inactive).
